This is a sample that favours compounds with a hit; in the whole collection about 8% have one here.
SW480 rereplic: DNA re-replication induction in SW480 cells; Potency, µM (top dose mostly 46.1 µM), without a hit: at the top dose re-replication activation, most hits filed as activators; SW480 DNA re-replication, Hoechst DNA content imaging, 48 h; 1.8% of 340,000 active; note: % of control where 0% means no effect; nearly all actives have a fitted effect of over 55% in size
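Image-based DNA-content assay: after two days of treatment, nuclei were labelled with the DNA dye Hoechst and imaged, and hits were compounds raising the count of nuclei showing high fluorescence intensity.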
HT1080NT lethal: kills 2HG-producing HT-1080-NT fibrosarcoma cells; HT-1080-NT fibrosarcoma viability, CellTiter-Glo ATP luminescence, 48 h; Potency, µM (highest dose often 46.1 µM), without a hit: at the top dose activity, negative = less viability, usual class: cytotoxic; 1.6% of 360,000 active; AID 686970;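 note: NT is the 2HG producing partner of a matched IDH1 knockdown line; 0% = DMSO-treated cells and -100% = media-only wells without cells; nearly all actives have a fitted effect of over 55% in size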
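Read-out is CellTiter-Glo luminescence after 10 minutes at room temperature, following 48 hours' compound treatment of HT-1080-NT cells (750 cells/well, RPMI, 5% FBS, 37 degrees C).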
KB-3-1 tox: KB-3-1 parental cell cytotoxicity | 1.4% of 400,000 active | KB-3-1 viability, CellTiter-Glo ATP luminescence, 72 h | Potency, µM (top dose mostly 46.1 µM), hits mostly cytotoxic; note: % is set by controls: 0 for no effect and ±100 for the full control effect; nearly all actives have a fitted effect of over 60% in size
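Cytotoxicity measured as CellTiter-Glo luminescence after 72 h at 37 C. Compound titrations were pinned onto drug-naive KB-3-1 parental adenocarcinoma cells grown in DMEM with 10% FBS, and normalized data fitted to concentration-response curves.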
HT1080 IDH1KD tx: toxicity to HT-1080 IDH1 knockdown cells (counter line); HT-1080 IDH1 knockdown viability, ATP luminescence, 48 h; Potency, µM (doses to about 46.1 µM), inactives show at the top dose activity, negative = toxicity, most hits filed as cytotoxic; 2% of 360,000 active; AID 686971;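 note: 0% = DMSO wells and -100% = cell-free medium wells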
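Viability of IDH1-knockdown HT-1080 fibrosarcoma cells was assessed by CellTiter-Glo after 48 h at 37 °C with titrated compound; concentration-effect curves were classified by fit quality and response size.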
MCF10A rerep: DNA re-replication induction in MCF 10a cells; MCF 10A DNA re-replication, Hoechst nuclear intensity, 48 h; Potency, µM (titrated, usually from 46.1 µM), inactives show at the top dose activity, positive = re-replication, actives largely listed as activators; 2.9% of 350,000 active; AID 624296; note: % of control where 0% means no effect; nearly all actives have a fitted effect of over 50% in size
KB-V1 MDR tox: kills drug-selected multidrug resistant KB-V1 cells; Potency, µM (top dose mostly 46.1 µM), most hits filed as cytotoxic; 3.4% of 400,000 active; AID 1347076; KB-V1 MDR cells viability, CellTiter-Glo, 72 h; note: % is set by controls: 0 for no effect and ±100 for the full control effect; nearly all actives have a fitted effect of over 60% in size
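Compound-treated KB-V1 multidrug-resistant cells, 72 h, 37 degrees C; viability by CellTiter-Glo. Fitted qHTS curves give the values.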
* hit, by the source's call; i = inactive; ? = inconclusive; . = no result shown; ! = not active in a repeat; [ ] = dose if it differs, or a comment. Calls come from the whole dose curve; as a rule, active = well fitted curve in the direction sought with a large enough effect; inconclusive = small, poorly fitted or top-dose-only effect, or another doubt; inactive = no such curve, though single readings can be large; an effect the other way counts as inactive or inconclusive. Potency is the fitted concentration of half-maximal effect.

SMILES | SW480 rereplic | HT1080NT lethal | KB-3-1 tox | HT1080 IDH1KD tx | MCF10A rerep | KB-V1 MDR tox
COc1ccc(-c2nn(-c3ccccc3)cc2/C=C(\C#N)S(=O)(=O)c2ccccc2)cc1OC | -3% | -2% | i | 2% | 0% | i
C[C@H](N)C(=O)N[C@@H](C)P(=O)(O)O | -1% | . | . | . | 2% | .
CC12CCC(C(=Nc3ccc(N=C4C(=O)C5(C)CCC4C5(C)C)cc3)C1=O)C2(C)C | -8% | 26% | i | 1% | 0% | i
COCc1cc(=O)[nH]c2cc(NC(=O)c3cccc(OC)c3)c(C)cc12 | -5% | 1% | i | 2% | 1% | i
Cc1c(C(=O)Nc2ccc3oc(-c4cccnc4)nc3c2)oc2ccccc12 | 21µM* | ? | i | ? | ? | ?
O=C(NCc1ccccc1)C1=C[C@@H](c2csc3ccccc23)C[C@@H](OCCCCO)O1 | 14% | -28% | 5.8µM* | ? | -6% | ?
CCCNCC1C(Oc2ccc(Cl)cc2Cl)C(=O)N1c1cccc(C)c1C (configuration not stated) | ? | ? | i | ? | ? | ?
COCCCNC(=O)C[C@@H]1C[C@@]2(C(=O)OC)CCCCC=C2N(Cc2ccc3c(c2)OCO3)C1=O | . | 19% | i | 27% | . | ?
COc1ccc(CC(=O)NNC(=O)CN(C)S(=O)(=O)c2ccc(Cl)cc2)cc1OC | ? | 0% | i | -2% | 10% | i
COc1cc(C)ccc1OCc1cc(C(=O)NCc2ccncc2)no1 | 19% | -4% | . | -12% | -1% | .
CCCS(=O)(=O)N1CCN(Cc2ccc3c(c2)c2ccccc2n3CC)CC1 | ? | ? | i | ? | 13µM* | i
O=C1C(=O)N(CNc2ccccn2)c2ccccc21 | 12µM* | ? | ? | -22% | 7.3µM* | i
COc1ccc(C)cc1-n1nnnc1SCC(=O)Nc1cc(C)on1 | -4% | -1% | i | -1% | -10% | i
CC(C)C1C(=O)N(Cc2cn(CCC3OCCO3)nn2)CCS(=O)(=O)N1Cc1ccc(-c2ccc(Cl)cc2)cc1 (configuration not stated) | . | 18µM* | ? | ? | . | 16µM*
COC(=O)c1ccc(COc2ccccc2/C=N/O)o1 | 1.8µM* | 26% | i | 25% | -24% | i
Cc1ncnc2nc[nH]c12 | . | . | 3.3µM* | . | . | 10µM*
O=C(CS(=O)(=O)c1ccc(F)cc1)Nc1nnc(-c2cccs2)o1 | -85% | 7% | i | -1% | -11% | i
COc1ccc(C2=NN(C(=O)CSc3ncccn3)C(c3ccc(C)cc3)C2)cc1 (configuration not stated) | ? | -5% | i | -7% | ? | 23µM*
CCOc1ccc2nc(N3C(=O)CNC3=S)sc2c1 | ? | -17% | i | -1% | ? | ?
COC(=O)c1c(C)oc2ccc(N(C(=O)c3ccncc3)S(=O)(=O)c3ccc(C)cc3)cc12 | 6.5µM* | 2.6µM* | 5.2µM* | 2.6µM* | ? | 1.6µM*
C=C1C(=O)[C@]23C[C@H]1CC[C@H]2[C@]1(C)[C@@H](OC(C)=O)CC[C@@](C)(C(=O)O)[C@H]1C[C@@H]3OC(C)=O | . | 6.5µM* | ? | 6.5µM* | . | i
O=C(CCCc1ccccc1)N1CCN(c2ccc([N+](=O)[O-])cc2)CC1 | -12% | -14% | i | 2%[9.24 µM] | 3% | 16µM*
CN(C)c1ccc(/C=C/c2ccc3ccccc3n2)cc1 | 23µM* | ? | 8.2µM*! | ? | 5.2µM* | 7.3µM*!
CCc1ccc(NCc2cc3cc4c(cc3n(CC(=O)Nc3ccc(Cl)cc3)c2=O)OCO4)cc1 | . | . | ? | . | . | i

From PubChem BioAssay
